For 36 molecules, composite z-score results are on record in PubChem BioAssay.

Sequence of Streptavidin (Streptomyces avidinii) (P22629 whole entry, looked up): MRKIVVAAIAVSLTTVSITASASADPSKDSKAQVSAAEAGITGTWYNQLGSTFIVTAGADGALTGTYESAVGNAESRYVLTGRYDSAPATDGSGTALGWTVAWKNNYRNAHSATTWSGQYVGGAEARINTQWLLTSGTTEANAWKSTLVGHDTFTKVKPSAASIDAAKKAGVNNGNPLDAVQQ

One test concerns the target Streptavidin (Streptomyces avidinii) (UniProt P22629). Kind of test: compounds binding control protein streptavidin – biophysical, small-molecule microarray, 635/667 nm fluorescence, artefact control for SMM compound annotation, primary screen (AID 1147).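 Also: signal reflects streptavidin binding to arrayed compounds as a control protein.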 The following applies: higher = more signal.
For `CO[C@@H]1COC(=O)[C@H](C)NC(=O)[C@@H](C)COC(=O)CCC[C@H]1C`, the composite z-score was -0.185. As to `CC(C)c1ccc(NN2C(C(O)c3ccc4c(c3)OCO4)C=CC3C(=O)N(c4ccccc4)C(=O)C32)cc1` (stereo not drawn), the composite z-score came to 2.14.

In turn, `CCOC(=O)[C@H](Cc1ccccc1)NC(=O)CCC1CC(OC(=O)NCc2ccc3c(c2)OCO3)CC2(CCCC(COC(=O)NCc3ccccc3)O2)O1` (stereo partly drawn) registered a composite z-score of 1.13.

`CC(C)(C)OC(=O)CC[C@]1(C(=O)NCc2ccccc2)N=C(c2ccc(OCCCO)cc2)O[C@H]1c1ccccc1`: the composite z-score came out at 1.58. Take `Cc1ccc(C2CC=C(C(=O)O)CN2S(=O)(=O)c2ccc(C)cc2)cc1` (stereo not drawn): the composite z-score amounted to 0.169. On to `CC[C@@H](c1ccccc1)n1c(=O)n2n(c1=O)[C@H]1[C@H](O)[C@@H]3O[C@@H]3C(=NOCC=C(C)CCC=C(C)C)[C@H]1CC2`, for which the composite z-score was -0.124. The same measure, in the same setting: in the case of `CC(CCC(=O)OC[C@H]1O[C@H](C#Cc2ccccc2)C=C[C@@H]1Oc1ccc(C)cc1)=NOC[C@@H](O)COCc1ccco1` it was -1.78.

Test system in the next test: not listed separately
Kind of test: probe aInhba binding on compound microarray – biochemical, small-molecule microarray, 635/667 nm fluorescence, primary screen (AID 1148).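 Also: score merges 667nm spot fluorescence with signal-to-noise for antibody binding to printed compounds.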 The following applies: higher = more signal.
`COc1ccc([Si](C)(C)[C@@H]2[C@@H](CCO)O[C@]3(C(=O)N(Cc4ccc(NC(C)=O)cc4)c4ccccc43)[C@H]2C)cc1` had a composite z-score of 0.16.

Turning to `CCCCC(=C=CC[C@H](O)c1ccccc1OCCO)C[C@H](O)COCc1ccccc1`, the composite z-score was -0.0523. For `COC(=O)[C@H]1COC(c2ccc(OCCCO)cc2)=N1`, the composite z-score was -0.204. Still for that read-out and setting: in the case of `CC(C)C[C@@H]1NC(=O)[C@H]2C[C@@H](C(=O)NCCCCCCN(C)C)[C@@H](c3cccc(OCCO)c3)N2C1=O` it was -0.0317. Still for that read-out and setting: in the case of `O=C1O[C@@H](c2ccccc2)[C@@H](c2ccccc2)N2[C@@H](c3ccccc3OCCO)[C@]3(C(=O)Nc4ccc(C#CCCO)cc43)[C@@H](C(=O)O)[C@H]12` it was 1.43; in that of `CC(C)NC(=O)[C@@]1(C)c2ccccc2C(=O)N(Cc2cc(F)cc(C(F)(F)F)c2)[C@H]1c1ccc(CO)cc1`, 0.2; in that of `O=C1O[C@@H](c2ccccc2)[C@@H](c2ccccc2)N2[C@@H](c3ccc(OCCO)cc3)[C@]3(C(=O)Nc4ccccc43)[C@@H](C(=O)N3CCN(c4ncccn4)CC3)[C@H]12`, 0.175.

Molecule `CCc1cc2c(nc1CC)CCN(CCC(C)=NOC[C@@H](O)[C@H]1O[C@@H]3OC(C)(C)O[C@@H]3[C@H]1O)C2` came in with a composite z-score of -0.0216. Same read-out and setting: in the case of `C=CC[C@@H]1C=C[C@H](ON=C(C)CCN2CCc3nc(CC)c(CC)cc3C2)[C@@H](CO)O1` it was 0.0785. The same measure, in the same setting: in the case of `CN(C)CCCNC(=O)[C@@H]1c2ccccc2C(=O)N(Cc2cc(F)cc(C(F)(F)F)c2)[C@H]1c1ccc(CO)cc1` it was -0.0849.

Molecule `O=C1[C@H]2[C@H]3[C@H](O)[C@H](O)CC(=NOC[C@@H](O)COCc4ccco4)[C@H]3CC[C@H]2C(=O)N1c1cccc(Oc2ccccc2)c1` yielded a composite z-score of -0.285.

For `CS(=O)(=O)CCOC(=O)C1=CC(CCCO)=CC(c2cccs2)N(Cc2cccc(OC(F)(F)F)c2)C=C1C(=O)OCCS(C)(=O)=O` (stereo not drawn), the composite z-score was 0.245.

Turning to `CC(CCC(=O)OC[C@H]1O[C@H](C#Cc2ccccc2)C=C[C@@H]1Oc1ccc(C)cc1)=NO[C@@H](C)c1cn([C@H](CO)Cc2ccccc2)nn1`, the composite z-score was -0.003.

For the molecule `COc1ccc(O[C@H]2C=C[C@@H](c3ccccc3)O[C@@H]2COC(=O)CCC(C)=NO[C@@H](C)c2cc(-c3c(C)cc(C)cc3C)no2)cc1`, the composite z-score was -0.295. The molecule `CC(C)[C@@H](OCc1ccccc1)[C@H](C)C=NO[C@H](C)c1cn([C@H](CO)Cc2ccccc2)nn1` yielded a composite z-score of -0.126. `COc1cccc([C@H]2Oc3ccc(OC)cc3C(=NOC(C)CN3CCCc4nc(C)c(C)cc43)[C@@H]2O)c1` (stereo partly drawn): the composite z-score was 0.0442. The same measure, in the same setting: in the case of `O=C1C[C@@H](O)[C@@H](O)[C@@H]2[C@@H]3C(=O)N(C4CCCCC4)C(=O)[C@@H]3CC[C@H]12` it was -0.128; in that of `COc1ccc([Si](C)(C)[C@H]2[C@H](CC(=O)N3CCC[C@H]3CO)O[C@@]3(C(=O)N(Cc4cccc(N5C(=O)COc6ccccc65)c4)c4ccccc43)[C@@H]2C)cc1`, -0.157. On the same count and under the same terms, in the case of `CC(C)NC(=O)[C@@]1(c2ccc([N+](=O)[O-])cc2)CC(=O)N(CC23CC4CC(CC(C4)C2)C3)[C@@H]1c1ccc(CO)cc1I` it was 0.0435; in that of `C=CCOC(=O)[C@H]1[C@@H]2C(=O)O[C@@H](c3ccccc3)[C@@H](c3ccccc3)N2[C@@H](c2ccc(OCCOC(=O)[C@H]3C[C@H]4C(=O)N5CCC[C@H]5C(=O)N4[C@H]3c3cccc(OCCO)c3)cc2)[C@]12C(=O)Nc1ccc(I)cc12`, 1.17. For `CC(C)CN1CCc2nc(-c3ccccc3)c3c(c2CC1)CO[C@@H](C)C3`, the composite z-score was found to be 0.255.

With `CC(C)OC(=O)C=C1C[C@@H](c2ccc(C#N)cc2)O[C@@H](c2ccc(C#N)cc2)O1`, the composite z-score amounted to 0.165. Same read-out and setting: in the case of `C=CC[C@@H]1C=C[C@H](ON=C[C@@H](OC)[C@H](C)C=CCC(=O)OC)[C@@H](CO)O1` it was 0.157; in that of `CN1C(=O)C2C(C1=O)C1C=C(CCCO)C2C(c2ccc(CN3CCCC3)cc2)N1C` (stereo not drawn), -0.157.

The molecule `COCC(=C=CC[C@@H](O)c1ccccc1OCCO)CCO` displayed a composite z-score of -0.0074. Take `COCCOC(=O)N1C(=O)[C@@]2(c3cc(C#CCNC(N)=O)ccc31)[C@H](c1ccc(O)cc1)N1[C@H](c3ccccc3)[C@H](c3ccccc3)OC(=O)[C@H]1[C@@H]2C(=O)N1CCCCCCC1`: the composite z-score was -0.186. On the same count and under the same terms, in the case of `C=C(/C(=C/C[C@H](OC(=O)c1ccncc1)c1ccc(OCCO)cc1)c1cnc2ccccc2c1)C(C)C` it was 0.0471; in that of `Cc1cc2c(c(=O)o1)[C@H](O)[C@H]1O[C@H]1C2=O`, -0.209. Same read-out and setting: in the case of `COC(=O)[C@@H]1CC[C@H](C)[C@@H](c2ccc(C)cc2)N1C(=O)c1ccc(C=NOC[C@@H](O)COCc2ccco2)cc1` it was -0.341; in that of `CO[C@@H]1COC(=O)[C@H](C)NC(=O)[C@@H](C)COC(=O)CCC[C@H]1C`, -0.128. Still for that read-out and setting: in the case of `CC(C)c1ccc(NN2C(C(O)c3ccc4c(c3)OCO4)C=CC3C(=O)N(c4ccccc4)C(=O)C32)cc1` (stereo not drawn) it was 0.125; in that of `CCOC(=O)[C@H](Cc1ccccc1)NC(=O)CCC1CC(OC(=O)NCc2ccc3c(c2)OCO3)CC2(CCCC(COC(=O)NCc3ccccc3)O2)O1` (stereo partly drawn), -0.168; in that of `CC(C)(C)OC(=O)CC[C@]1(C(=O)NCc2ccccc2)N=C(c2ccc(OCCCO)cc2)O[C@H]1c1ccccc1`, 0.347. The molecule `Cc1ccc(C2CC=C(C(=O)O)CN2S(=O)(=O)c2ccc(C)cc2)cc1` (stereo not drawn) returned a composite z-score of -0.024.

On to `CC[C@@H](c1ccccc1)n1c(=O)n2n(c1=O)[C@H]1[C@H](O)[C@@H]3O[C@@H]3C(=NOCC=C(C)CCC=C(C)C)[C@H]1CC2`, for which the composite z-score is -0.0963.

`CC(CCC(=O)OC[C@H]1O[C@H](C#Cc2ccccc2)C=C[C@@H]1Oc1ccc(C)cc1)=NOC[C@@H](O)COCc1ccco1` registered a composite z-score of -0.446.
